Bioassay records: PubChem, National Center for Advancing Translational Sciences (NCATS)
Giardia kill: kills Giardia lamblia; Giardia lamblia trophozoite viability; activity change, % at 7.66 µM, hits read low; actives 0.15% (n = 340,000); AID 540267; in the data active = activity change below about -80%; inconclusive = between about -30% and that limit;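 also: parasites exposed to compound for two days anaerobically before the ATP read; % is scaled to controls: 0 for no effect and ±100 for the full control effect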
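ATP-content bioluminescence gauges trophozoite survival. Cells (100/well) receive compound and incubate anaerobically for 48 hrs at 37 deg C; detection reagent follows for 15-30 min at room temperature.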
RORgamma inh: inhibitors of mouse ROR gamma transcriptional activity | Drosophila S2 Gal4-RORgamma UAS-luciferase reporter, 20 h | Potency, µM (series often up to 53.6 µM), for the others: at the highest dose activity change, negative = inhibition, most hits filed as inhibitors | actives 5.4% (n = 310,000); also: potency is read from the fitted curve at half-maximal effect; % is scaled to controls: 0 for no effect and ±100 for the full control effect; nearly all actives have a fitted effect of over 60% in size
Target sequence (P51450 whole entry, looked up, the tested form may be a part): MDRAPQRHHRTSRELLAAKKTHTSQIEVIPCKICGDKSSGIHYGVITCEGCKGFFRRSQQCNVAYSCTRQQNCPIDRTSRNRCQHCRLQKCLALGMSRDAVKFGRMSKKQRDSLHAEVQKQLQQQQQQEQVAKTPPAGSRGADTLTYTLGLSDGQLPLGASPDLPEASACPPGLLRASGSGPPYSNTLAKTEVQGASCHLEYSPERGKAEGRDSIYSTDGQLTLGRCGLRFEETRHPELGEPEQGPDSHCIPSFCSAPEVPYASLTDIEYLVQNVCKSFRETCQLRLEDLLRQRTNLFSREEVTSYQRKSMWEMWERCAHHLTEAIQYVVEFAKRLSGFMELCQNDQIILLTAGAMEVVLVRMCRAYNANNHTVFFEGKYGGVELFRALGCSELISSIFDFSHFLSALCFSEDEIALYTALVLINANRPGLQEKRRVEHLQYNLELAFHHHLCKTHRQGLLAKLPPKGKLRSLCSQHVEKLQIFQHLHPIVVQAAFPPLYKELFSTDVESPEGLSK
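Stably transfected Drosophila Schneider cells are the test system, with ROR gamma fused to Gal4 and luciferase under UAS control; luminescence is read after 20 hr of 700 uM copper sulfate induction at ambient temperature.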
SW480 rerep: induces DNA re-replication in SW480 colon adenocarcinoma cells; actives 1.8% (n = 340,000); SW480 DNA re-replication, Hoechst DNA content imaging, 48 h; Potency, µM (series often up to 46.1 µM), without a hit: at the top dose re-replication activation, actives largely listed as activators; also: potency is read from the fitted curve at half-maximal effect; % of control where 0% means no effect; nearly all actives have a fitted effect of over 55% in size
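Image-based read-out: total Hoechst fluorescence of nuclei (405 nm excitation, 500-530 nm emission), with hits raising the fraction of high-intensity nuclei. SW480 colon cells incubated 48 hr with compounds at 37 C.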
BCR signal inh: chronic active BCR signaling inhibition. ABC-DLBCL IkBa-CBG/CBR reporter, luminescence ratio, 4 h. Potency, µM (doses to about 46.1 µM), for inactives: at the top dose activity change, negative = inhibition, actives largely listed as inhibitors. actives 0.05% (n = 340,000); active = well fitted inhibition curve with a large enough effect in the signal ratio, with a control signal flat, not every such curve was filed as active; inconclusive = small, poorly fitted or top-dose-only effect, or effect the other way, or a change in a side signal; the % refers to the signal ratio;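 also: potency is read from the fitted curve at half-maximal effect; plate controls were basal doxycycline-induced cells for no effect and cells given 10 µM MG132 for full effect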
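Doxycycline induced both beetle luciferases in TMD8 lymphoma cells; IKK-driven degradation limits the IkappaBalpha-fused green signal, while red luminescence normalises for cell number and nonspecific effects. Compounds tested up to 46 uM, 4 hrs.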
Gal4-VP16 FLuc: Gal4-VP16 reporter inhibition counter-screen. Drosophila S2 Gal4-VP16 UAS-luciferase, luminescence, 20 h. Potency, µM (doses to about 53.6 µM), for inactives: top-dose activity, negative = inhibition, hits mostly inhibitors. actives 3.5% (n = 310,000). AID 2546;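 also: Gal4-VP16 expression switched on by copper sulfate through the metallothionein promoter; potency is read from the fitted curve at half-maximal effect; % is scaled to controls: 0 for no effect and ±100 for the full control effect; nearly all actives have a fitted effect of over 50% in size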
MCF10A rereplic: inducers of DNA re-replication in MCF 10A breast cells; Potency, µM (titrated, usually from 46.1 µM), inactives show top-dose activity, positive = re-replication, actives largely listed as activators; actives 2.9% (n = 350,000); MCF 10A DNA re-replication, Hoechst nuclear intensity, 48 h; also: potency is read from the fitted curve at half-maximal effect; % of control where 0% means no effect; nearly all actives have a fitted effect of over 50% in size
Active calls of the source: *; [ ] = remark or other dose. Hits are enriched below; roughly 8.3% of the tested compounds scored in any of these assays. Unless noted, calls follow the shape of the dose curve; as a rule, active = well fitted curve in the direction sought with a large enough effect; inconclusive = small, poorly fitted or top-dose-only effect, or another doubt; inactive = no such curve, though single readings can be large; an effect the other way counts as inactive or inconclusive.

Results for Cc1ccc(C(=O)Nc2ccc(C(=O)N3CCCCC3)cc2)o1 ?
Giardia kill: -18; RORgamma inh: -22%; SW480 rerep: -8%; BCR signal inh: 4%; Gal4-VP16 FLuc: -4%; MCF10A rereplic: -14%

What do the screens show for `CC1=NN(/C(=N\c2nnc(C)s2)Nc2ccc(C(C)(C)C)cc2)[C@H](c2ccc(C)cc2)S1`?
Giardia kill: 4; RORgamma inh: 18µM*; SW480 rerep: inconclusive; BCR signal inh: inconclusive; Gal4-VP16 FLuc: inconclusive; MCF10A rereplic: inconclusive

How did CSCCC(/C(O)=C(\C#N)c1nc2ccccc2[nH]1)N1C(=O)c2ccccc2C1=O (stereo not drawn) do in these assays?
Giardia kill: -22; RORgamma inh: 11µM*; SW480 rerep: -4%; BCR signal inh: 3%; Gal4-VP16 FLuc: 18µM*; MCF10A rereplic: 1%

Results for Cc1ccc(Nc2nc(-c3ccncc3)nc3ccccc23)cc1 ?
Giardia kill: -1; RORgamma inh: -24%; SW480 rerep: 55%; BCR signal inh: -18%; Gal4-VP16 FLuc: -1%; MCF10A rereplic: 9.2µM*

How did Cc1cc(/C=N/NC(=O)c2c(Br)cnn2C)c(C)n1-c1cccc(Br)c1 do in these assays?
Giardia kill: -26; RORgamma inh: 6.3µM*; SW480 rerep: -134%; BCR signal inh: inconclusive; Gal4-VP16 FLuc: 7.1µM*; MCF10A rereplic: 14%

What do the screens show for `Cc1ccc(CNC(=S)Nc2ccc(OC(F)F)cc2C)cc1`?
Giardia kill: 17; RORgamma inh: 5.6µM*; SW480 rerep: -19%; BCR signal inh: -4%; Gal4-VP16 FLuc: 4.5µM*; MCF10A rereplic: 9%

How did COc1ccc2cc(CN(CC3CCCO3)C(=S)Nc3ccccc3)c(=O)[nH]c2c1 (stereo not drawn) do in these assays?
Giardia kill: 2; RORgamma inh: -4%; SW480 rerep: 16µM*; BCR signal inh: inconclusive; Gal4-VP16 FLuc: -8%; MCF10A rereplic: 13µM*

Results for Cc1nc(S/C(=C/c2ccc(-c3ccc(Cl)cc3)o2)C(=O)O)n[nH]1 ?
Giardia kill: 1; RORgamma inh: 1.4µM*; SW480 rerep: 0%; BCR signal inh: inconclusive; Gal4-VP16 FLuc: 2.8µM*; MCF10A rereplic: inconclusive

What do the screens show for `O=C1Nc2cc(C(=O)NCCCN3CCCC3)ccc2S/C1=C\c1ccccc1`?
Giardia kill: -8; RORgamma inh: -34%; SW480 rerep: inconclusive; BCR signal inh: 8%; Gal4-VP16 FLuc: -19%; MCF10A rereplic: inconclusive

Results for COc1ccc(-n2c(=O)c(CCC(=O)N3CCN(c4ccccc4O)CC3)nc3ccccc32)cc1 ?
Giardia kill: 18; SW480 rerep: 15%; BCR signal inh: -14%; MCF10A rereplic: inconclusive

Results for O=S1(=O)CCN(Cc2ccc(Cl)c(C(F)(F)F)c2)CC1 ?
Giardia kill: 6; RORgamma inh: inconclusive; SW480 rerep: 0%; BCR signal inh: -2%; Gal4-VP16 FLuc: 8%[10 µM]; MCF10A rereplic: -13%

What do the screens show for `COc1ccc(N(C)S(=O)(=O)c2cccc3cccnc23)c(OC)c1`?
Giardia kill: 6; RORgamma inh: -1%; SW480 rerep: 21µM*; BCR signal inh: -11%; Gal4-VP16 FLuc: -2%; MCF10A rereplic: 8.2µM*

What do the screens show for `CCS(=O)(=O)N1CCN(c2ncnc3sc(C)c(C)c23)CC1`?
Giardia kill: 5; RORgamma inh: 21%; SW480 rerep: 1%; BCR signal inh: -11%; Gal4-VP16 FLuc: 10%; MCF10A rereplic: -1%

Results for CN(CC(=O)Nc1ccc(Cl)c(Cl)c1)C(=O)C1CCCC1 ?
Giardia kill: -1; SW480 rerep: 1%; BCR signal inh: 4%; MCF10A rereplic: 4%

Results for CC(C)(O)C1CC[C@@](C)([C@@H]2CC[C@]3(C)[C@H]2[C@H](O)CC2[C@@]4(C)CCC(O)C(C)(C)C4C(OC4OC(CO)C(O)C(O)C4O[C@@H]4OCC(O)C(O)C4O)C[C@]23C)O1 (stereo partly drawn) ?
Giardia kill: 4; SW480 rerep: -7%; BCR signal inh: 3%; MCF10A rereplic: -31%

What do the screens show for `O=C(NS(=O)(=O)N1CCCC1)C1=C(N2CCCC2)COC1=O`?
Giardia kill: 3; SW480 rerep: -7%; BCR signal inh: 1%; MCF10A rereplic: 6%

What do the screens show for `O=C(OCc1ccccc1)C1=NNC2C(=O)N(c3ccc(Br)cc3)C(=O)C12` (stereo not drawn)?
Giardia kill: 17; RORgamma inh: 7%; SW480 rerep: -47%; BCR signal inh: -2%; Gal4-VP16 FLuc: 7%; MCF10A rereplic: -20%

What do the screens show for `O=C(N/N=C\c1cccnc1)c1ccc(Br)s1`?
Giardia kill: -17; RORgamma inh: 24%; SW480 rerep: -29%; BCR signal inh: 3%; Gal4-VP16 FLuc: -1%; MCF10A rereplic: -10%

How did COc1ccccc1C(=O)NNC(=O)C(=O)Nc1ccc(C)cc1 do in these assays?
Giardia kill: 0; RORgamma inh: 11µM*; SW480 rerep: inconclusive; BCR signal inh: inconclusive; Gal4-VP16 FLuc: 3%; MCF10A rereplic: 16%

What do the screens show for `Cc1nc2cc(NC(=O)CCS(=O)(=O)c3ccccc3)ccc2s1`?
Giardia kill: 14; RORgamma inh: 16µM*; SW480 rerep: -9%; BCR signal inh: inconclusive; Gal4-VP16 FLuc: inconclusive; MCF10A rereplic: 3%

Results for Cc1nnc(SCC(=O)NCc2ccc(F)cc2)[nH]c1=O ?
Giardia kill: 11; RORgamma inh: 16%; SW480 rerep: 2%; BCR signal inh: 6%; Gal4-VP16 FLuc: -9%; MCF10A rereplic: 0%

What do the screens show for `COc1cc(/C=C/c2ccc3cccc(O)c3n2)cc(Br)c1OC`?
Giardia kill: -10; RORgamma inh: 1.3µM*; SW480 rerep: inconclusive; BCR signal inh: inconclusive; Gal4-VP16 FLuc: 5µM*; MCF10A rereplic: 15µM*

Results for Cc1cc(C)c(S(=O)(=O)NCC23C=CC(O2)C2C(=O)N(c4ccccc4)C(=O)C23)c(C)c1 (stereo not drawn) ?
Giardia kill: -29; RORgamma inh: 16µM*; SW480 rerep: inconclusive; BCR signal inh: 11%; Gal4-VP16 FLuc: inconclusive; MCF10A rereplic: inconclusive

Results for CCC(C)c1ccc(NC(=S)NC(C)C2CCCO2)cc1 (stereo not drawn) ?
Giardia kill: -10; RORgamma inh: 6.3µM*; SW480 rerep: -12%; BCR signal inh: -1%; Gal4-VP16 FLuc: 18µM*; MCF10A rereplic: 0%

How did Cc1cc(C(=O)N2CCN(S(=O)(=O)c3ccccc3F)CC2)c(C)o1 do in these assays?
Giardia kill: -16; RORgamma inh: 13µM*; SW480 rerep: 4%; BCR signal inh: -6%; Gal4-VP16 FLuc: 7%; MCF10A rereplic: -13%

What do the screens show for `Cc1cccc(C2c3[nH]c4ccccc4c3CCN2C(=O)c2cc(CC(C)C)[nH]c(=O)n2)n1` (stereo not drawn)?
Giardia kill: 12; RORgamma inh: 13µM*; SW480 rerep: 24%; BCR signal inh: -2%; Gal4-VP16 FLuc: inconclusive; MCF10A rereplic: 5%
